Screening data from PubChem.
SMN2 splice up – qHTS Assay for Enhancers of SMN2 Splice Variant Expression. HEK293 SMN2-luciferase splicing reporter, luminescence, 30-36 h. Potency, µM (top dose mostly 46.1 µM), inactives show at the top dose activity change, positive = activation, hits mostly activators. actives 2.8% (n = 210,000); note: % of control where 0% means no effect; nearly all actives have a fitted effect of over 55% in size
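qHTS luciferase splicing reporter: luminescence rises when SMN2 exon 7 is included in transfected HEK293 cells. Compound exposure lasted 30-36 h at 37C, with 4.5 mM final sodium butyrate as control, followed by a ONE-Glo read.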
Rab9 promoter act – qHTS Assay for Rab9 Promoter Activators; Huh7 Rab9 promoter-luciferase reporter, luminescence, 24 h; Potency, µM (doses to about 9.22 µM), for inactives: at the highest dose activation, negative = inhibition, usual class: activators; actives 2.8% (n = 320,000); AID 485297, 2010; note: % of control where 0% means no effect; nearly all actives have a fitted effect of over 60% in size
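Huh7 reporter line, Rab9 promoter upstream of luciferase. Compound exposure 24 h at 37 °C in reduced-serum medium with 10% FBS. Read-out: luminescence.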
KinaseGlo FLuc – Counterscreen for Luciferase (Kinase-Glo TM) Inhibition | actives 0.28% (n = 200,000) | AID 1379, 2008 | Kinase-Glo luciferase, ATP luminescence, 8 min | Luciferin 4-monooxygenase (Photuris pensylvanica), Q27757 | Potency, µM (titrated, usually from 38.3 µM), without a hit: at the top dose activity change, negative = inhibition, usual class: inhibitors; note: % is set by controls: 0 for no effect and ±100 for the full control effect; nearly all actives have a fitted effect of over 60% in size
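Luminescence was the read-out, taken after 8-minute incubation at ambient temperature. Luciferase turned over luciferin with 10 uM ATP in imidazole pH 7.2 buffer containing KCl, MgCl2, Tween 20 and BSA.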
ELG1 genotoxic – qHTS screen for small molecules that induce genotoxicity in human embryonic kidney (HEK293T) cells expressing luciferase-tagged ELG1; HEK293T ELG1-luciferase reporter, luminescence, 16 h; Potency, µM (series often up to 46 µM), for inactives: top-dose activity change, positive = activation, actives largely listed as activators; actives 1.3% (n = 330,000); AID 504466, 2011; note: % of control where 0% means no effect; nearly all actives have a fitted effect of over 60% in size
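DMSO vehicle served as control against compound-treated ELG1-luciferase HEK293T cells; exposure lasted 16 hr at 37 °C and 5% CO2, followed by ONE-Glo luminescence detection after 30 min.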
NPC1 prom act – qHTS Assay for NPC1 Promoter Activators; Huh7 NPC1 promoter luciferase reporter, 24 h; AID 485313, 2010; actives 2.4% (n = 320,000); Potency, µM (titrated, usually from 9.22 µM), without a hit: top-dose activation, usual class: activators; note: % of control where 0% means no effect; nearly all actives have a fitted effect of over 60% in size
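Compounds in DMSO were transferred onto Huh7 NPC1-luciferase reporter cells pre-incubated 2 h; after 24 h at 37 °C, Amplite reagent was dispensed and luminescence recorded 10 min later.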
FLuc modulator – qHTS profiling assay for firefly luciferase inhibitor/activator using purifed enzyme and Km concentrations of substrates (counterscreen for miR-21 project); purified FLuc, Km substrates, luminescence inhibition; AID 588342, 2011; Luciferin 4-monooxygenase (Photinus pyralis), P08659; actives 6.9% (n = 360,000); Potency, µM (doses to about 57.5 µM), for the others: at the highest dose activity change, negative = inhibition, actives largely listed as inhibitors;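 note: plate controls were vehicle for no effect and reference inhibitor for full effect; nearly all actives have a fitted effect of over 55% in size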
Target sequence (P08659 whole entry, looked up): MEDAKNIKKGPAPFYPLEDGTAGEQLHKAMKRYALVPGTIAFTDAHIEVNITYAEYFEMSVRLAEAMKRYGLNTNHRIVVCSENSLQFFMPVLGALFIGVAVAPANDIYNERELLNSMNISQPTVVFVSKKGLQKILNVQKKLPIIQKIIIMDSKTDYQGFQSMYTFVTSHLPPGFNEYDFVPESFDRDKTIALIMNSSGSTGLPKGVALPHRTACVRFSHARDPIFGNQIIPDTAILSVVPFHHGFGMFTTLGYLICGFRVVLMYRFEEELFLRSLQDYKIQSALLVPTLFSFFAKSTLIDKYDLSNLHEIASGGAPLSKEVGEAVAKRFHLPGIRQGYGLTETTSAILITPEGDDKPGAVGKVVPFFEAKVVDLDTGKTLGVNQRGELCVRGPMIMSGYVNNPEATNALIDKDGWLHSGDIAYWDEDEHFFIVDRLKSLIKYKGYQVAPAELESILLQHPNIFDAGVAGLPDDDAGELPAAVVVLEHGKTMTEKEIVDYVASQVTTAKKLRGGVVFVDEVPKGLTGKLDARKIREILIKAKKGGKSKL
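Purified P. pyralis luciferase, 10 nM final, with Km-level 10 uM D-luciferin and 10 uM ATP in 50 mM Tris acetate pH 7.5, 10 mM Mg acetate, 0.01% Tween-20, 0.05% BSA; 6-point qHTS titration about 60 µM downward; luminescence read.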
* = called active by the depositor; [ ] = remark or other dose. This is a sample that favours compounds with a hit; in the whole collection about 7.5% have one here. Calls come from the whole dose curve; as a rule, active = well fitted curve in the direction sought with a large enough effect; inconclusive = small, poorly fitted or top-dose-only effect, or another doubt; inactive = no such curve, though single readings can be large; an effect the other way counts as inactive or inconclusive. Potency is the fitted concentration of half-maximal effect.

`COc1ccc(-n2cnc3cc(NCc4cccs4)ccc32)cc1` gave SMN2 splice up 1%, Rab9 promoter act 29%, KinaseGlo FLuc -5%, ELG1 genotoxic 8%, NPC1 prom act inconclusive and FLuc modulator 15µM*.
CNC(C)C#Cc1ccc2oc3cccc(OC)c3c(=O)c2c1 (configuration not stated) was read as Rab9 promoter act inconclusive, ELG1 genotoxic inconclusive, NPC1 prom act 24% and FLuc modulator 15µM*.
N#C/C(=C\c1ccc(F)cc1)C(=O)Nc1ccccn1 was read as Rab9 promoter act 0%, ELG1 genotoxic 1%, NPC1 prom act -1% and FLuc modulator 12µM*.
Screening CCOC(=O)c1sc(=NC(=O)c2ccc(OC)c(OC)c2)n(C)c1C returned SMN2 splice up -5%, Rab9 promoter act 11%, KinaseGlo FLuc -1%, ELG1 genotoxic 11%, NPC1 prom act 12% and FLuc modulator -19%.
Screening CCN1/C(=C/C=C/C=C/C=C/c2sc3ccccc3[n+]2CC)Sc2ccccc21 returned Rab9 promoter act -40%, ELG1 genotoxic -10%, NPC1 prom act -37% and FLuc modulator inconclusive.
For CCOC(=O)c1c(NC(C)=O)c2c3c(sc2n1Cc1nc(-c2ccccc2C)oc1C)CCCC3 the results were FLuc modulator 1%.
Screening O=C(CCCCCn1c(=O)[nH]c2ccccc2c1=O)N1CCN(c2ccc(Cl)cc2)CC1 returned FLuc modulator -12%.
CCOc1ccc(C(=O)Nc2cccc(C(=O)OCc3cc(=O)n4cc(C)sc4n3)c2)cc1 was read as FLuc modulator -4%.
`COc1ccc(CNc2nc(-c3ccc(OC)cc3)cc(C(F)(F)F)n2)cc1` gave SMN2 splice up -29% and FLuc modulator 0%.
Cc1ccc(C(=O)Nc2ccc3cn[nH]c3c2)cc1S(=O)(=O)N1CCCCC1 was read as SMN2 splice up 1%, Rab9 promoter act inconclusive, KinaseGlo FLuc -7%, ELG1 genotoxic 15%, NPC1 prom act inconclusive and FLuc modulator 21µM*.
For O=C(c1ccco1)N(CCCN1CCOCC1)c1nc(-c2ccc(F)cc2)cs1 the results were SMN2 splice up -26%, Rab9 promoter act 1%, KinaseGlo FLuc -6%, ELG1 genotoxic -7%, NPC1 prom act -3% and FLuc modulator -14%.
`COc1cc2ccccc2cc1C(=O)Nc1ccc(C)cn1` gave Rab9 promoter act inconclusive, ELG1 genotoxic 2.9µM*, NPC1 prom act inconclusive and FLuc modulator 3µM*.
COc1ccc(CNC(=O)c2ccc(NC(=O)N3CCSc4ncccc43)cc2)c(OC)c1 was read as FLuc modulator -9%.
`Cc1ccc2oc(-c3ccc(NC(=O)c4ccncc4)cc3O)nc2c1` gave Rab9 promoter act 24%, KinaseGlo FLuc -9%, ELG1 genotoxic inconclusive, NPC1 prom act 0% and FLuc modulator inconclusive.
COc1ccc(OC(=O)c2cc(-c3ccc4c(c3)OCCO4)on2)cc1 was read as FLuc modulator 7.6µM*.
For c1ccc(COc2ccc(OCCOCCn3cncn3)cc2)cc1 the results were SMN2 splice up 8.9µM*, Rab9 promoter act 1.3µM*, KinaseGlo FLuc -3%, ELG1 genotoxic 5.2µM*, NPC1 prom act 1.4µM* and FLuc modulator 8.5µM*.
CCC1CN(C(=O)Nc2cc(Cl)c(OC)cc2OC)c2ccccc2O1 (configuration not stated) was read as FLuc modulator -12%.
For Cc1ccc(-c2cc(C(=O)NCc3cnn(C)c3C)c3cc(Br)ccc3n2)cc1 the results were SMN2 splice up 15%, Rab9 promoter act 1%, KinaseGlo FLuc -5%, ELG1 genotoxic 6%, NPC1 prom act 18% and FLuc modulator 2.1µM*.
Screening CCCn1c(=O)c2sccc2n2c(CCCC(=O)N3CCN(c4cccc(Cl)c4)CC3)nnc12 returned FLuc modulator 5%.
Screening CC1CCCN(CCCN2C(=O)C3C(C(=O)Nc4cccc(Cl)c4)C4C=CC3(O4)C2C(=O)NC2CCCCC2)C1 (configuration not stated) returned Rab9 promoter act 1%, ELG1 genotoxic 6%, NPC1 prom act -8% and FLuc modulator 1%.
CCCOC(=O)c1ccc(NC(=O)Cc2cccs2)cc1 was read as Rab9 promoter act inconclusive, ELG1 genotoxic inconclusive, NPC1 prom act inconclusive and FLuc modulator 19µM*.
CC(CNC(=O)c1ccc2c(c1)nc1n2CCCCC1)c1ccccc1 (configuration not stated) was read as FLuc modulator 21µM*.
For O=C(COc1ccccc1F)NNC(=O)c1ccc2c(=O)n3c(nc2c1)CCC3 the results were Rab9 promoter act 4%, ELG1 genotoxic 7%, NPC1 prom act -2% and FLuc modulator -3%.
Screening CCOC(=O)C(C)Sc1ncnc2c1nnn2-c1ccc(F)cc1 (configuration not stated) returned SMN2 splice up 17%, Rab9 promoter act inconclusive, KinaseGlo FLuc -4%, ELG1 genotoxic 17%, NPC1 prom act inconclusive and FLuc modulator 12µM*.
For Brc1ccc(-c2noc(CCc3ccccc3)n2)o1 the results were SMN2 splice up 18%, Rab9 promoter act 19%, KinaseGlo FLuc 3%, ELG1 genotoxic 15%, NPC1 prom act 19% and FLuc modulator 24µM*.
For O=C(Oc1ccccc1C(=O)N1CCOCC1)c1ccc(Br)cc1 the results were SMN2 splice up -20%, Rab9 promoter act -7%, KinaseGlo FLuc 0%, ELG1 genotoxic -2%, NPC1 prom act -2% and FLuc modulator 5%.
C=CCc1cccc2cc(C(=O)Nc3ccc(CC(=O)O)cc3)c(=O)oc12 was read as SMN2 splice up 9%, Rab9 promoter act -2%, KinaseGlo FLuc 2%, ELG1 genotoxic 6%, NPC1 prom act 12% and FLuc modulator 8.5µM*.
`O=C1S/C(=C/c2ccc(N3CCOCC3)o2)C(=O)N1Cc1ccc(F)cc1` gave SMN2 splice up -17%, Rab9 promoter act -4%, KinaseGlo FLuc -6%, ELG1 genotoxic 1%, NPC1 prom act 0% and FLuc modulator inconclusive.
For Cc1ccc(NC(=S)NNc2ccc([N+](=O)[O-])cc2S(=O)(=O)Nc2ccccc2C(=O)O)cc1C the results were SMN2 splice up -6%, Rab9 promoter act -12%, KinaseGlo FLuc -10%, ELG1 genotoxic 1%, NPC1 prom act -8% and FLuc modulator inconclusive.
